Source: the supplement of paper PMC12350171
Where a name gives a salt, the structure may show the parent alone. A number with no mark means an inactive call.

Tests used:
Details in all cases: 20 µM
[1] = system: Salmonella enterica typhimurium; test: growth AUC normalised to DMSO control (fraction of control); higher = less growth inhibition, active = hit call of the paper
How it was run: (§1)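 Pathogens passaged twice anaerobically were inoculated at a starting OD578 of 0.01 into pre-reduced mGAM plates with drug at 20 μM and 1% DMSO, sealed with breathable membranes. Haemophilus parainfluenzae medium was supplemented with hemin and NAD. OD578 was read hourly for 24 h, with three biological replicates. Growth-curve AUC was computed by the trapezoidal rule up to the exponential-to-stationary transition and normalised to DMSO controls on the same plate.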

[2] = system: Shigella flexneri; test: as above
How it was run: as §1

[3] = system: Vibrio cholerae; test: as above
How it was run: as §1

[4] = system: Yersinia pseudotuberculosis; test: as above
How it was run: as §1

[5] = system: P. vulgatus RND KO; test: growth AUC normalised to DMSO control (median) (fraction of control); higher = less growth inhibition, active = hit call of the paper
How it was run: (§2)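 Each strain went through two overnight passages under anaerobic conditions before growth in mGAM in 96-well plates, starting at OD578 0.01, with each compound from the approved-drug library at 20 μM and 1% DMSO. Inside an anaerobic incubator, OD578 was recorded every hour for 24 h. Growth curves were cut off at entry into stationary phase, and the area under the curve was calculated by the trapezoidal rule and normalised to vehicle wells on the same plate. Reported values are medians of three biological replicates.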

[6] = system: P. vulgatus WT; test: as above
How it was run: as §2

[7] = system: S. enterica typhimurium WT; test: as above
How it was run: as §2

[8] = system: S. enterica typhimurium tolC KO; test: as above
How it was run: as §2
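Throughout, for growth AUC normalised to DMSO control (median): active when median AUC fell below 0.1.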

Structure (SMILES) | growth AUC normalised to DMSO control [1] | growth AUC normalised to DMSO control [2] | growth AUC normalised to DMSO control [3] | growth AUC normalised to DMSO control [4] | growth AUC normalised to DMSO control [5] | growth AUC normalised to DMSO control [6] | growth AUC normalised to DMSO control [7] | growth AUC normalised to DMSO control [8]
CCn1cc(C(=O)O)c(=O)c2ccc(C)nc21 [Nalidixic acid sodium salt] | 0.594 (active) | 0.111 (active) | 0.035 (active) | 0.052 (active) | 0.985 | 0.969 | 0.105 | 0.0195 (active)
CCCCC(CC)CN1CN(CC(CC)CCCC)CC(C)(N)C1 (configuration not stated) [Hexetidine] | 1.04 | 1.05 | 1.02 | 1.04 | 1.02 | 1.03 | 1.02 | 0.88
CCN(CC)CCOC(=O)C1(c2ccc([N+](=O)[O-])cc2)CCCC1 [Nitrocaramiphen hydrochloride] | 0.993 | 0.993 | 0.974 | 0.996 | 1.03 | 1.05 | 1 | 1
O=C(c1ccc(F)cc1)C1CCN(CCn2c(=O)[nH]c3ccccc3c2=O)CC1 [Ketanserin tartrate hydrate] | 1.01 | 1.03 | 0.894 | 1 | 1.03 | 1.05 | 1.02 | 0.997
NC12CC3CC(CC(C3)C1)C2 [Adamantamine fumarate] | 1.02 | 1.06 | 1.03 | 1 | 1.04 | 1.08 | 0.996 | 0.996
CC1COc2c(N3CCN(C)CC3)c(F)cc3c(=O)c(C(=O)O)cn1c23 (configuration not stated) [Ofloxacin] | 0.00746 (active) | 0.0235 (active) | 0.031 (active) | 0.0386 (active) | 0.0133 (active) | 0.0136 (active) | 0.0106 (active) | 0.00311 (active)
CCOC(=O)Nc1ccc2c(c1)N(C(=O)CCN1CCOCC1)c1ccccc1S2 [Moricizine hydrochloride] | 1.01 | 0.997 | 0.942 | 1.01 | 0.766 | 0.638 | 1.01 | 0.957
CCCNC(=O)NS(=O)(=O)c1ccc(Cl)cc1 [Chlorpropamide] | 1 | 1.02 | 1.01 | 0.996 | 1.02 | 1.06 | 1.01 | 1.04
Nc1nc2c(ncn2COCCO)c(=O)[nH]1 [Acyclovir] | 1.01 | 1.01 | 1.01 | 0.995 | 1.05 | 1.02 | 1 | 1
NC[C@H]1CC[C@H](C(=O)O)CC1 [Tranexamic acid] | 1 | 1.01 | 1.04 | 1.02 | 1.04 | 1.04 | 1 | 1
CCN(CC)CCNC(=O)c1ccc(N)cc1 [Procainamide hydrochloride] | 0.994 | 0.99 | 0.999 | 1 | 1.02 | 1.03 | 1 | 1
CN(C)CCCC1(c2ccc(F)cc2)OCc2cc(C#N)ccc21 (configuration not stated) [Citalopram hydrobromide] | 0.998 | 0.994 | 1 | 1.01 | 1.02 | 0.982 | 1 | 0.991
c1ccc2c(CC3=NCCN3)cccc2c1 [Naphazoline hydrochloride] | 0.994 | 1.01 | 1.01 | 1 | 0.958 | 0.943 | 0.992 | 0.999
CCOC(=O)C1=C(COCCN)NC(C)=C(C(=O)OC)C1c1ccccc1Cl (configuration not stated) [Amlodipine] | 0.997 | 0.99 | 0.985 | 1.01 | 1.02 | 1.02 | 1.02 | 1.01
Nc1ccc(S(=O)(=O)Nc2ccccn2)cc1 [Sulfapyridine] | 0.986 | 0.95 | 0.984 | 0.994 | 1.01 | 1 | 0.998 | 1
Cc1cn([C@H]2C=C[C@@H](CO)O2)c(=O)[nH]c1=O [Stavudine] | 1.01 | 1.03 | 1.03 | 0.992 | 1 | 1.05 | 1.03 | 1.02
Cn1c(=O)c2c(ncn2CC(=O)O)n(C)c1=O [Acefylline] | 0.979 | 0.987 | 0.98 | 0.987 | 0.987 | 0.996 | 0.996 | 1.01
CCN[C@H]1CN(CCCOC)S(=O)(=O)c2sc(S(N)(=O)=O)cc21 [Brinzolamide] | 0.965 | 0.952 | 0.965 | 0.989 | 0.986 | 0.973 | 0.995 | 1
CCN(CC)CCOC(=O)c1ccc(N)cc1 [Procaine hydrochloride] | 1 | 0.992 | 1.01 | 1 | 1.02 | 0.989 | 0.992 | 0.998
CCCCCN(C)CCC(O)(P(=O)(O)O)P(=O)(O)O [Ibandronate sodium] | 0.982 | 0.98 | 0.992 | 1.01 | 0.998 | 1.01 | 0.99 | 1
O=C(N/N=C/c1ccc([N+](=O)[O-])o1)c1ccc(O)cc1 [Nifuroxazide] | 0.866 (active) | 0.189 (active) | 0.623 (active) | 0.96 | 0.883 | 0.861 | 0.924 | 0.862
CCOc1ccc(NC(C)=O)cc1 [Phenacetin] | 0.992 | 0.959 | 0.984 | 0.973 | 1 | 0.997 | 1 | 1
NCCNCCNCCNCCN [Tetraethylenepentamine pentahydrochloride] | 0.99 | 0.972 | 0.979 | 0.998 | 0.998 | 0.995 | 1.01 | 1
CC(C)(C)C(=O)OCOC(=O)[C@@H]1N2C(=O)[C@@H](NC(=O)[C@H](N)c3ccccc3)[C@H]2SC1(C)C [Pivampicillin] | 0.97 | 1.01 | 0.987 | 0.818 (active) | 1.01 | 1.02 | 0.993 | 1
COCCOC(=O)C1=C(C)NC(C)=C(C(=O)OC/C=C/c2ccccc2)C1c1cccc([N+](=O)[O-])c1 (configuration not stated) [Cilnidipine] | 1.01 | 1.01 | 1.03 | 0.976 | 0.989 | 0.98 | 1.01 | 1.01
CC[C@H]1OC(=O)[C@H](C)[C@@H](O[C@H]2C[C@@](C)(OC)[C@@H](O)[C@H](C)O2)[C@H](C)[C@@H](O[C@@H]2O[C@H](C)C[C@H](N(C)C)[C@H]2O)[C@](C)(O)C[C@@H](C)C(=O)[C@H](C)[C@@H](O)[C@]1(C)O [Erythromycin] | 0.74 (active) | 0.6 (active) | 0.0246 (active) | 0.767 (active) | 0.0145 (active) | 0.00909 (active) | 0.811 | 0.00339 (active)
c1ccc(CC2=NCCN2)cc1 [Tolazoline hydrochloride] | 1.01 | 1.02 | 1.02 | 1.01 | 1.02 | 1.07 | 0.987 | 1.01
CCc1oc2ccccc2c1C(=O)c1cc(Br)c(O)c(Br)c1 [Benzbromarone] | 1.01 | 0.989 | 0.989 | 0.996 | 0.57 | 0.699 | 1 | 0.925
C[N+]1(CCCCC[N+]2(C)CCCC2)CCCC1 [Pentolinium bitartrate] | 0.991 | 1 | 0.874 | 0.994 | 1 | 0.978 | 0.989 | 0.996
